D1 PAM: enhances dopamine response at the human D1 receptor; potentiation, % at 10 µM; P21728; actives 0.036% (n = 360,000); AID 504651; HEK293 TREx D1 cells, calcium flux, dopamine EC20 potentiation; in the data active means potentiation above about 30%; further: 0% is about no effect
Target sequence (P21728 whole entry, looked up): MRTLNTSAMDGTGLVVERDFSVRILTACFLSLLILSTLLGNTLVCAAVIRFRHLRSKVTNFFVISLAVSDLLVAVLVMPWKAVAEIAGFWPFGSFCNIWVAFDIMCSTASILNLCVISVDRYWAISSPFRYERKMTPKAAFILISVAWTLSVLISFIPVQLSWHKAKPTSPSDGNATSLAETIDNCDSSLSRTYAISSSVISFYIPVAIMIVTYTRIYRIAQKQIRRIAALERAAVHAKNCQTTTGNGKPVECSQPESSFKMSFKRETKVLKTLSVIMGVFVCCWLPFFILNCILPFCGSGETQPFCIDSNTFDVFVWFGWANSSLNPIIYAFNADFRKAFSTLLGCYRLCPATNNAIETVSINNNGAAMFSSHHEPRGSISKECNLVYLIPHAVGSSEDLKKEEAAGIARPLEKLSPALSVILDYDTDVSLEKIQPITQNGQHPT
TRHR enhancer: TRH receptor (human) allosteric enhancement. TRHR cells, fluo-8 calcium fluorescence, EC20 TRH enhancement. enhancement, % at 2 µM. actives 0.66% (n = 360,000); in the data active means enhancement above about 30%; further: 0% is about no effect
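Enhancer read-out: after compound pinning and an initial kinetic agonist-mode read, an EC20 of TRH (10 nM final) was injected and fluo-8 calcium signal (Ex 480/Em 530) followed at 1 s/cycle for 100 cycles in TRHR-expressing cells.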
TRHR ag: activates the human TRH receptor. actives 0.18% (n = 360,000). TRHR cells, calcium flux fluo-8, FDSS agonist mode. activation, % at 2 µM; further: 0% is about no effect
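In this calcium-flux screen, cells bearing human TRHR are dye-loaded with fluo-8, baselined for 10 cycles, then exposed to library compounds; positive kinetic calcium responses during the agonist phase mark hits, with TRH as control.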
D1 antagonist: blocks dopamine activation of the human D1 receptor | HEK293 TREx D1 cells, calcium flux, dopamine EC80; active compounds read low | activity change, negative = inhibition, % at 10 µM | actives 3.2% (n = 360,000) | AID 504652; in the data active means activity change below about -30%; further: on the % scale 0 is the no-effect control and ±100 the full control effect
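Antagonism measured as reduced calcium response to an EC80 dopamine addition following 180 s compound pre-read; cells were inducible HEK293 Trex D1 plated overnight at 30 C, read kinetically at 1 cycle/sec.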
D1 ag: agonists of human D1 dopamine receptor; actives 1% (n = 360,000); HEK293 T-REx D1 cells, calcium flux, agonist mode; P21728; AID 504660; activation, % at 2 µM; further: 0% is about no effect
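Tetracycline-induced HEK293 TREx D1 cells, force-coupled to calcium signalling, were dye-loaded with a no-wash calcium kit. Compound was pin-added after a 10 s baseline. Fluorescence was read kinetically at 1 cycle/s for 180 s, with calcium rises flagged as agonism.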
LDHA block: blocks human lactate dehydrogenase A. P00338. purified LDHA, NADH/diaphorase-resazurin fluorescence; active compounds read low. activity change, % (values are at about 110 or 230 µM). actives 0.15% (n = 480,000). AID 1347041; in the data active means activity change below about -30%;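 further: plate controls were DMSO wells for no effect and wells without enzyme for full effect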
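Human LDH5 at 2 nM final in Tris HCl pH 7.4 with 0.06 mM NADH and 0.2 mM pyruvate, reacted 5 minutes at room temperature. Remaining NADH coupled via diaphorase/resazurin; resorufin fluorescence read at 0 and 20 minutes, normalized to enzyme-free and DMSO wells.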
* marks the source's active call; other numbers are inactive results; . = no result given. Shown are actives, neighbours in structure and some others; about 3.6% of the full set was active somewhere. Unless noted, no stated cut-off is given here; in the data, active means activation above about 30%; inactive means the rest.

SMILES	D1 PAM	TRHR enhancer	TRHR ag	D1 antagonist	D1 ag	LDHA block
CCOC(=O)N1CCN(C(=O)c2cccc(NC(=O)c3ccco3)c2)CC1	-7	-2	1	-63*	3	-11
C=CCn1c(=O)c2c(nc(-n3nc(C)c(C)c3C)n2CC(=C)C)n(C)c1=O	.	.	.	.	.	-32*
CC1Cc2ccccc2N1S(=O)(=O)c1cc(Cl)ccc1Cl (stereo not given)	.	.	.	.	.	-3
CN1CCN(C(=O)c2ccc(Cl)cc2)CC1	-5	33*	-1	-5	0	-1
O=C(Nc1ccncc1)c1ccc2ccccc2c1	-8	3	0	-38*	8	-7
O=C(COC(=O)c1ccco1)Nc1nc2ccc([N+](=O)[O-])cc2s1	-13	-7	0	-52*	9	-9
Cc1ccc(NC(=O)Cn2nc3ccc(S(=O)(=O)C(C)(C)C)nn3c2=O)cc1C	.	.	.	.	.	-3
O=C(Cc1ccccc1)Nc1ccc(NC(=O)Cc2ccccc2)c(Cl)c1	0	-6	0	-36*	2	-7
Cc1c(C(=O)N2CCN(c3ccc([N+](=O)[O-])cc3)CC2)sc2ncn(CC(=O)N3CCOCC3)c(=O)c12	.	11	-2	9	54*	3
Cc1ccc(S(=O)(=O)NCCC(=O)N2CCC(Cc3ccccc3)CC2)cc1	-6	2	0	-15	4	0
COc1ccc(NC(=O)COC(=O)c2ccc(-n3cnnn3)cc2)cc1Cl	-4	31*	0	-10	7	-9
CC(C)n1nc(C(=O)N2CCC(C(=O)O)CC2)c2ccccc2c1=O	.	.	.	.	.	3
Cc1nc(Cl)c2c(n1)NC1=C(O2)C(=O)CCC1	-8	3	13	-11	38*	-3
c1ccc(C(c2ccccc2)N2CCN(Cc3nc(-c4cnccn4)no3)CC2)cc1	4	5	0	-16	2	3
Cc1nc(NC(=O)c2ccccc2)sc1-c1csc(Nc2ccc(C(F)(F)F)cc2)n1	.	.	.	.	.	-4
COc1ccc(C(=O)NC(Oc2ccccc2)C(Cl)(Cl)Cl)cc1 (stereo not given)	-10	19	-3	-80*	9	-10
COc1ccc(-n2nnc3c(SCC(=O)OCc4ccccc4)ncnc32)cc1	-9	31*	0	-4	5	-5
CC(=O)Nc1ccc(NC(=O)c2cccc(Oc3ccccc3)c2)cc1	-5	2	0	1	2	-2
CS/C(Nc1cc(Cl)ccc1Cl)=C(/C#N)C(=O)c1ccco1	-2	-7	0	8	4	-48*
CC(C)CNc1oc(-c2ccccc2F)nc1C#N	.	.	.	.	.	-36*
CCCCC(=O)Nc1ccc(O)c(-c2nc3cc(CC)ccc3o2)c1	.	.	.	.	.	8
CCOc1ccc(N2CC(C(=O)Nc3ccccc3N3CCOCC3)CC2=O)cc1 (stereo not given)	-1	0	-1	-30*	5	-1
Cn1nnnc1-c1cccc(NS(=O)(=O)c2cc(C(F)(F)F)ccc2Cl)c1	.	.	.	.	.	2
CCOC(=O)N1CCN(C(=O)CNS(=O)(=O)c2c(C)cc(C)cc2C)CC1	6	33*	0	13	5	-5
COc1ccc(/C=C/C(=O)OCC(=O)Nc2cccc(C(C)=O)c2)cc1	11	37*	0	2	5	-10
SMILES	D1 PAM	TRHR enhancer	TRHR ag	D1 antagonist	D1 ag	LDHA block
CC(C)C[C@H](N)c1nnc(S(=O)(=O)Cc2ccc(F)cc2)o1	-16	-3	0	-70*	10	4
Clc1ccc(OCCN2CCCCC2)c(Cl)c1	0	-2	0	5	2	-15
O=C(NC1CCCC1)C1CCCN1S(=O)(=O)c1cccc2cccnc12 (stereo not given)	-5	-4	0	-34*	1	-4
Cc1ccc(S(=O)(=O)N2CCCC2)cc1C(=O)Nc1ccc(-n2cnnn2)cc1	-10	-1	0	-31*	5	-4
CCC(C)(C)c1ccc(OCCCC[n+]2ccccc2)c(C(C)(C)CC)c1	-11	0	-1	-3	166*	0
c1ccc(COc2ccc(OCCCNC3CCCC3)cc2)cc1	1	0	3	-26	35*	-11
CCCNC(=O)c1c(NC(=O)c2ccccc2F)sc2c1CCCCC2	2	35*	0	18	0	-5
CCCNC(=O)OC[C@H]1O[C@H](CCO/N=C/C[C@@H]2C=C[C@H](OC(C)=O)[C@@H](COC(C)=O)O2)C=C[C@@H]1Oc1ccc(OC)cc1	-5	1	0	-30*	4	.
CCOC(=O)N1CCC(Nc2c(-c3ccc(C)c(C)c3)c(=O)c2=O)CC1	-7	-1	-1	4	2	3
Cn1c(=O)c2c(ncn2CC(=O)NC(=O)NC2CCCC2)n(C)c1=O	.	.	.	.	.	-34*
Cc1ccc(C(=O)NCc2ccccc2CN2CCCC2)cc1S(=O)(=O)N1CCOCC1	-20	0	0	-22	0	-5
CCOC(=O)CN(CC)Cc1ccco1	.	.	.	.	.	10
CC(=O)c1ccc(N2CCN(C(=O)CCC(=O)Nc3ccc4nc(N5CCN(C)CC5)cc(C)c4c3)CC2)cc1	-9	2	0	-37*	-3	-1
O=C(CSc1cccc2cccc(Cl)c12)OCc1cc(Cl)c2c(c1)OCCCO2	.	.	.	.	.	6
O=C(NCCCN1CCN(c2ccccc2F)CC1)Nc1ccccc1[N+](=O)[O-]	-14	2	0	-54*	8	0
NC(=O)CSc1nnc(-c2cccs2)n1Cc1ccco1	-5	-6	0	-25	0	1
CCC(Oc1ccccc1F)C(=O)Nc1ccc(OC)c2ncccc12 (stereo not given)	.	.	.	.	.	13
O=c1[nH]c(=S)[nH]c2c1C(c1ccc(Br)cc1)c1c([nH]c(=S)[nH]c1=O)O2	-2	-2	0	13	3	-77*
CC(C)N=Cc1c(O)[nH]c2ccccc12	-3	9	0	.	0	1
Cc1cc(C)cc(OCC(=O)N(Cc2cccs2)c2ccc(Cl)cc2)c1	1	0	1	10	33*	0
N=C(N)c1cccc(N)c1	.	.	.	.	.	-4

High-throughput results from PubChem.
